# Test results from PubChem BioAssay AID1626 (SRMLSC, 2009).
# The whole screen tested about 220,000 compounds, of which about 2,000 (0.91%) were called active. About 2% were inconclusive and are not listed. Rule as the data show it: inconclusive = inhibition above about 80% without an active follow-up result; inactive = below that; test concentration not stated here. Not all results are given here. Entries with a potency or affinity are not part of this list.
# Experiment: M. tuberculosis H37Rv growth inhibitors, H37Rv strain (AID 1626);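 also: bacteria incubated seven days before Alamar blue readout; 0% = bacteria only wells and 100% = bacteria with antibiotic wells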
# Details: stronger effect = higher value, concentration not given here
row,SMILES,inhibition
1,Cc1ccc(-c2nc3cnccn3c2Nc2ccccc2)o1,9.96% (inactive)
2,Cc1ccn2c(NCc3ccccc3)c(-c3cccs3)nc2c1,6.23% (inactive)
3,CCOc1ccccc1NC(=O)NC1(C(=O)N2CCOCC2)CCCCC1,-10.7% (inactive)
4,O=C(CSCc1ccco1)c1cccs1,-1.66% (inactive)
5,O=C(CSc1nnc(-c2ccc(O)cc2)n1Cc1ccco1)c1cccs1,2.2% (inactive)
6,O=S(=O)(c1cccc2cccnc12)N1CCN(Cc2ccc3c(c2)OCO3)CC1,-5.89% (inactive)
7,Cc1[nH]c2ccccc2c1/C=N/NC(=O)CNC(=O)COc1ccccc1,10% (inactive)
8,COc1ccc(-c2noc(CN3CCCCC3c3nccn3C)n2)cc1 (configuration not stated),6.82% (inactive)
9,COc1ccc(OC)c(-c2nc(CN3CCCCC3c3cccnc3)c(C)o2)c1 (configuration not stated),-0.43% (inactive)
10,CC(C)N(Cc1nccn1C)C(=O)CCc1nnc(CCCc2ccccc2)o1,-2.35% (inactive)
11,CCCCNc1nc(N(C)c2ccccc2)nc(-n2ccnc2)n1,51.3% (inactive)
12,c1ccc(-c2ccc(CN3CCN(c4ncccn4)CC3)cc2)cc1,-1.29% (inactive)
13,C=CCNc1nc(-c2ccccc2)nc(-n2ccnc2)n1,16.6% (inactive)
14,c1ccc(-c2nc(-n3ccnc3)nc(-n3ccnc3)n2)cc1,3.02% (inactive)
15,c1ccc(-c2nc(NC3CC3)nc(-n3ccnc3)n2)cc1,-0.68% (inactive)
16,Nc1nc(N2CCCCC2)nc(N(c2ccccc2)c2ccccc2)n1,1.26% (inactive)
17,COc1nc(N(c2ccccc2)c2ccccc2)nc(-n2ccnc2)n1,25.8% (inactive)
18,c1ccc(N(c2ccccc2)c2nc(-n3ccnc3)nc(-n3ccnc3)n2)cc1,-4.28% (inactive)
19,Cc1nccc(-c2sc(-c3cccs3)nc2C)n1,2.12% (inactive)
20,COc1ccc(N2C(=O)N(Cc3ccccc3F)c3ccccc3S2(=O)=O)cc1,6.95% (inactive)
21,CCCCNC(=O)c1ccc(SCC(=O)N(CC)CC)c([N+](=O)[O-])c1,0.05% (inactive)
22,Brc1ccc(Oc2ncc(CN3CCN(c4ccccc4)CC3)s2)cc1,2.17% (inactive)
23,O=C(Cn1nc(-c2nn(CC(=O)c3ccccc3)c3[n+]2CCCCC3)[n+]2c1CCCCC2)c1ccccc1,6.97% (inactive)
24,Cc1ccc(-c2cn(-c3ccc(OC(F)F)cc3)c3[n+]2CCCCC3)cc1,-4.29% (inactive)
25,O=C(O)CCCC(=O)NNC(=O)c1cccc(Br)c1,0.6% (inactive)
26,COc1cc(CNCc2ccccc2)cc(Cl)c1OC,4.65% (inactive)
27,CCOc1cc(CNCCc2ccc(S(N)(=O)=O)cc2)cc(Cl)c1OCc1ccccc1,58.8% (inactive)
